# Screens: PubChem BioAssay, National Center for Advancing Translational Sciences (NCATS)
# TDP1 cell noCPT: qHTS for Inhibitors of human tyrosyl-DNA phosphodiesterase 1 (TDP1): qHTS in cells in absence of CPT | hit rate 15% among 420,000 | Potency, µM (top dose mostly 46.2 µM), most hits filed as inhibitors | DT40 Tdp1-/- hTDP1 cells, no CPT, ATP luminescence, 48 h; note: nearly all actives have a fitted effect of over 55% in size
#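 Seeded 400 DT40-hTDP1 cells/well (vehicle DMSO, no 20 nM CPT); pinned compounds; ≥48 hr at 37 °C; CellTiter-Glo luminescence as viability measure.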
# TDP1 block: TDP1 (human) enzyme inhibition; recombinant TDP1, AlphaScreen DNA substrate cleavage; hit rate 0.28% among 350,000; Potency, µM (top dose mostly 130 µM), usual class: inhibitors; Q9NUW8; note: nearly all actives have a fitted effect of over 40% in size
# Target sequence (Q9NUW8 whole entry, looked up): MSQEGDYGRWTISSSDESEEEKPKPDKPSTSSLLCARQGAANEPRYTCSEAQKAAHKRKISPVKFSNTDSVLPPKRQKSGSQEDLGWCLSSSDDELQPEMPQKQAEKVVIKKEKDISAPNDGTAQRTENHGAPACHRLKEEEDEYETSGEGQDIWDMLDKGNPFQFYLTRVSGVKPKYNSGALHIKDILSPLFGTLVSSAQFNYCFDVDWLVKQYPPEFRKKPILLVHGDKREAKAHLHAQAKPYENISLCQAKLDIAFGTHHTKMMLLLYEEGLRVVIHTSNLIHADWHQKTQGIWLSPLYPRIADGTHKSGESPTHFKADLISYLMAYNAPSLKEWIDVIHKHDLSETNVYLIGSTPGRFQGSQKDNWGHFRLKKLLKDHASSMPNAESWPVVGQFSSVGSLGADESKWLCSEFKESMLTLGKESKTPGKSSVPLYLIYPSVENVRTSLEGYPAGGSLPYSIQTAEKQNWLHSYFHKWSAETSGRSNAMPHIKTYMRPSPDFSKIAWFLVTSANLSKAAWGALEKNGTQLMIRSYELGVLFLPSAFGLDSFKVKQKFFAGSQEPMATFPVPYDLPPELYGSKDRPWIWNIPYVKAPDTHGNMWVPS
#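 Here, a 5' biotin and 3' phosphotyrosine-FITC DNA oligonucleotide reports Tdp1 activity: intact substrate bridges AlphaScreen beads, while cleavage leaves a 3' phosphate and drops signal. All incubations at room temperature.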
# ELG1 repair inh: inhibitors of ELG1-dependent DNA repair in HEK293T cells | HEK293T ELG1-luciferase reporter, luminescence, 16 h; DNA damage induced by 5-fluorouridine | AID 504467 | hit rate 2.3% among 330,000 | Potency, µM (top dose mostly 46.1 µM), hits mostly inhibitors; note: nearly all actives have a fitted effect of over 55% in size
#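 5-Fluorouridine DNA damage + compound/DMSO, 2,000 cells/well, 16 h, 37 °C/5% CO2. ONE-Glo, 30 min RT, luminescence. Readout = decrease in reporter signal.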
# IL-1B inflam inh: blocks inflammasome-driven IL-1 beta release | hit rate 4.7% among 360,000 | AID 743279 | THP-1 LPS/ATP IL-1B secretion, AlphaLISA, 16 h; stronger effect = lower value | activity change, % at 57.5 µM; in the data active = activity change below about -50%; inconclusive = mostly about -30% to -49%
#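 Secreted IL-1B measured by AlphaLISA bead assay after 16 h compound exposure of THP-1 cells; compounds (final up to 57.5 uM) added 1 h before LPS (250 ng/mL) and ATP (1.25 mM) stimulation; lower signal means less secretion.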
# Giardia kill: kills Giardia lamblia; Giardia lamblia trophozoite viability; activity change, % at 7.66 µM, hits read low; hit rate 0.15% among 340,000; AID 540267; in the data active = activity change below about -80%; inconclusive = between about -30% and that limit;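 note: parasites exposed to compound for two days anaerobically before the ATP read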
#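 Killing of trophozoites was scored by loss of ATP luminescence after a 48 hrs anaerobic exposure to compounds at 37 deg C, using 100 cells per well.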
# TDP1 cell CPT: DT40-hTDP1 cell growth loss with CPT. chicken DT40 Tdp1-/-;hTDP1 cells + 20 nM CPT, ATP luminescence, 48 h. Potency, µM (top dose mostly 46.2 µM), usual class: inhibitors. hit rate 12% among 420,000; note: nearly all actives have a fitted effect of over 55% in size
#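 Chicken DT40 Tdp1-/- cells stably complemented with human TDP1 were seeded at 400 cells/well in medium containing 20 nM camptothecin, exposed to pin-transferred compounds, and grown at 37 °C for at least 48 hr. Viability was read as ATP luminescence.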
# Hits are given with their value; 0 = inactive; ? = inconclusive; - = no result given; [ ] = remark or other dose. Most compounds without a hit are left out; they make up all but 19% or so of the library. Unless noted, calls come from the whole dose curve; as a rule, active = well fitted curve in the direction sought with a large enough effect; inconclusive = small, poorly fitted or top-dose-only effect, or another doubt; inactive = no such curve, though single readings can be large; an effect the other way counts as inactive or inconclusive.
SMILES,TDP1 cell noCPT,TDP1 block,ELG1 repair inh,IL-1B inflam inh,Giardia kill,TDP1 cell CPT
COc1ccc(F)cc1C(=O)C1CCCN(Cc2cccn2-c2ccccn2)C1 (stereo not given),16.4µM,0,0,0,0,?
Cc1cc(OCCCn2ccnc2)ccc1C(C)C,21µM,0,0,0,0,?
O=C(CN1CCOc2ccccc21)N1CCN(c2cccc(Cl)c2)CC1,29.1µM,-,-,?,0,?
Cc1ccc2c(CN3CCN(Cc4ccccc4Cl)CC3)cc(=O)oc2c1,23.1µM,0,-,-,-,16.4µM
Brc1ccccc1Cn1c(-c2cscn2)nc2ccccc21,?,0,0,0,0,23.1µM
COc1ccc2c(c1)C(=O)/C(=C/C=C/c1ccccc1)CC2,0,0,?,0,0,0
CC(C)Oc1ccc(F)cc1-c1cc(C(=O)NC2CCCCC2)[nH]n1,15µM,-,-,0,-,?
CCOC(=O)C(NC(=O)Nc1ccc(Cl)cn1)(Oc1ccccc1)C(F)(F)F (stereo not given),0,0,0,0,0,0
COc1cc(/C=C\C(=O)N2CCC=CC2=O)cc(OC)c1OC,-,0[21 µM],-,-,-,-
CCCCN1C2=C(C(=O)CCC2)C(c2ccc(Cl)c(Cl)c2)C2=C1c1ccccc1C2=O (stereo not given),?,0,0,0,0,16µM
O=C(O)c1cccc(S(=O)(=O)N2CCCC(c3nc4c(nnn4Cc4ccccc4Cl)c(=O)[nH]3)C2)c1 (stereo not given),0,0,0,0,0,0
CC(=O)Nc1cc(-c2cccnc2)cn2c(-c3ccc(F)cc3)cnc12,23.1µM,-,-,0,-,?
CN(C)c1ccc(S(=O)(=O)N(C)C)cc1NC(=O)Cc1cccc2ccccc12,?,?,?,-51.8,0,?
Cc1ccccc1OCCn1cc(C(=S)N2CCN(C)CC2)c2ccccc21,15µM,0,0,?,0,?
CC(C)Oc1cc(F)ccc1-c1cc(C(=O)NCCc2ccncc2)[nH]n1,?,-,-,0,-,18µM
CCCOc1ccc(NC(=O)CC2C(=O)N(c3ccc(OC)cc3)C(=O)N2CCc2ccncc2)cc1 (stereo not given),?,0,-,-,-,?
COc1ccc(OC)c(CN2C(=O)c3ccccc3C2c2nnnn2-c2ccc3c(c2)OCCO3)c1 (stereo not given),5.8µM,-,-,0,-,6.51µM
COc1ccc(C(=O)CC(=O)c2ccc(OC)cc2)cc1,0,-,?,0,0,0
O=C(NCCCNc1ccc(C(F)(F)F)cc1[N+](=O)[O-])c1cc(F)c(F)cc1Cl,18.4µM,0,?,0,0,?
COc1ccc(-c2nnc(-c3ccc(C)cc3)o2)cc1,0,-,?,?,0,0
CN(C)CC(C)(O)c1ccc2c(c1)CN(C(=O)c1ccc(-n3cccn3)cc1)CCO2 (stereo not given),0,-,-,-,-,0[9.04 µM]
COc1cc(OC)c(C(=O)Oc2ccc3c(c2)OCO3)cc1OC,0,0,0,0,0,0
O=C(c1cn(CCOc2ccccc2F)c2ccccc12)C1CCCCC1,16µM,0,-,-,-,?
Cc1ccc(NC(=S)NCCN(C2CCCCC2)C2CCCC2)cc1C,?,0,?,-67.1,0,20.6µM
O=C(c1cc(F)ccc1F)C1CCCN(Cc2cccn2-c2ccccn2)C1 (stereo not given),?,-,0,?,0,?
SMILES,TDP1 cell noCPT,TDP1 block,ELG1 repair inh,IL-1B inflam inh,Giardia kill,TDP1 cell CPT
COc1ccc(-c2oc3ccccc3c2C#CC(C)(C)O)cc1,0,0,13µM,0,0,?
COc1cc2c(cc1NC(=O)CN1CCN(S(=O)(=O)c3ccccc3F)CC1)oc1ccccc12,21µM,0,0,0,0,15µM
COc1cc([N+](=O)[O-])cc(/C=N/NC(=O)C(O)(c2ccccc2)c2ccccc2)c1O,?,-,0,0,0,4.11µM
COCCn1c(C)cc(C(=O)CSc2nc(C)nc3sc4c(c23)CCC4)c1C,21µM,-,-,0,0,16µM
O=C1CC(c2ccccc2)Cc2[nH]c(=O)c(C(=O)O)cc21 (stereo not given),0,-,-,-,-,0
CC1CCN(C(c2cc3cc4c(cc3[nH]c2=O)OCO4)c2nnnn2CC2CCCO2)CC1 (stereo not given),0,0,0,0,0,?
Cc1ccc(C(=O)N/N=C/c2ccc(-c3cccc(Cl)c3)o2)cn1,15µM,0,?,0,0,15µM
COc1ccc(C)cc1NS(=O)(=O)c1c(C(=O)N2CCCCCC2)c(C)n(C)c1C,?,0,-,-,-,?
O=[N+]([O-])c1cc(S(=O)(=O)NCCN2CCOCC2)ccc1Sc1nnnn1-c1ccccc1,6.5µM,0,?,-100,0,5.8µM
CCCCN(CCCC)c1ccc(C=Nc2ccc(/C=C/c3ccnc4ccccc34)cc2)cc1C,10µM,-,-,-,-,11µM
Cc1nc(N2CCOCC2)c2nc(-c3ccccc3)n(CC(C)(C)CN(C)C)c2n1,-,0,-,-,-,-
CC(=O)Nc1cc(-c2ccsc2)cn2c(-c3ccc(F)cc3)cnc12,18.4µM,-,-,0,-,16.4µM
CN1C(=O)C(N=Nc2ccccc2C(=O)O)N(C)C1=S (stereo not given),?,0,?,0,0,0
CCOC(=O)CSC1=NC(=O)CS1,?,0,0,0,0,10µM
COCCCn1c(SCc2cccc(C(F)(F)F)c2)nc2cc(OC)c(OC)cc2c1=N,0,0,?,0,0,?
CCc1ccc(Nc2nc3ccccc3c3nnc(C)n23)cc1,10.3µM,0,-,-,-,8.2µM
c1ccc(CCn2c(SCc3ccccc3)nnc2-c2ccncc2)cc1,0,0,?,0,0,0
Cc1nc(SCC(=O)NCc2ccco2)c2c3c(sc2n1)CCCC3,?,0,?,0,0,?
CCn1c(C)c(C2N3CC4(C)CN2CC(C)(C3)C4=O)c2ccccc21 (stereo not given),0,0,-,-,-,0
Cc1ccc(S(=O)(=O)N2CCC(C(=O)OCC(=O)NC3(C#N)CCCCC3)CC2)cc1C,0,0,0,0,0,0
COc1ccc(OC)c(NS(=O)(=O)c2ccc(-n3cccn3)cc2)c1,10µM,0,-,0,-,?
